For ten compounds, Potency results are on record in PubChem BioAssay (NCATS).

The structures appear in SMILES notation. Inconclusive results are not listed. Where a call stands in place of a potency, no number is given. Active and inactive are the calls of the source. Calls follow the shape of the dose curve; as a rule, active = well fitted inhibition curve with a large enough effect; inconclusive = small, poorly fitted or top-dose-only effect; inactive = no such curve, though single readings can be large or run the other way.

Test [1] deals with Zika virus NS2B-NS3 protease (unlinked complex). As to the kind of experiment: Primary screen GU Rhodamine qHTS for Zika virus inhibitors: Unlinked NS2B-NS3 protease assay (AID 1347159). Also: nearly all actives have a fitted effect of over 60% in size. Also: potency is read from the fitted curve at half-maximal effect. Conditions: Recombinant ZIKV NS2B-NS3 protease, Rhodamine110 substrate fluorescence; series mostly up to 107 µM. Summed up: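 Noncovalent NS2B hydrophilic domain/NS3 protease complex (25 nM final) in 10 mM Tris-HCl pH 8.0, 0.01% Tween 20, preincubated 15 min with compounds (up to 114 microM), then 1.5 microM Rhodamine110 substrate. Fluorescence change over 15 min fitted to 4-parameter Hill.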
A general note: In qHTS, concentration-response curves come from the screen itself.

Test [2] concerns Zika virus NS2B-NS3 protease (linked construct). Briefly: Primary screen NINDS Rhodamine qHTS for Zika virus inhibitors (AID 1347160). Also: nearly all actives have a fitted effect of over 55% in size. Conditions: purified NS2B-NS3 protease, Rhodamine110 substrate fluorescence; series mostly up to 57.1 µM. The method, boiled down:
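Purified NS2B-NS3 protease with the NS2B hydrophilic domain joined by a flexible linker (25 nM) in 10 mM Tris-HCl pH 8.0, 0.01% Tween 20, preincubated 15 min at RT with compound; Rhodamine110 peptide substrate 1.5 µM; fluorescence change over 15 min; 4-parameter Hill fit.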

As for `COc1cc(C2Oc3c(OC)cc(CCCO)cc3C2CO)ccc1O[C@H]1O[C@H](C)[C@@H](O)[C@H](O)[C@@H]1O` (stereo not given in full), the Potency result in test [1] and in test [2] was “inactive” throughout.

As for `CC1CCC2(OC1)OC1CC3C4CC=C5CC(O)CC(O[C@@H]6OC[C@@H](O)[C@H](O)[C@H]6O)C5(C)C4CCC3(C)C1(O)C2C` (stereo not given in full), the Potency entry in test [1] and in test [2] was “inactive” in each case.

On to `COC(=O)C1=CO[C@@H](O)C2C(CO)=CCC12` (stereo not given in full), for which the Potency entry in test [1] and in test [2] was “inactive” throughout.

As to `Cc1cc(Nc2ncc3cc(-c4c(Cl)cccc4Cl)c(=O)n(C)c3n2)ccc1F`, the Potency result in test [1] and in test [2] was “inactive” throughout.

With `C/C(=C\CCC(C)CCO)C(=O)O[C@@H]1[C@@H](O)[C@H](OC2OC=C(C(=O)O)C3CCC(C)(O)C23)O[C@H](CO)[C@H]1O` (stereo not given in full), in test [1], the Potency was 35.5 µM (active). Besides, in test [2], the Potency result was “inactive”.

For the compound `O=C1CCC=CC1(O)C(=O)OCc1ccccc1O[C@@H]1O[C@H](CO)[C@@H](O)[C@H](O)[C@H]1O` (stereo not given in full), the Potency entry in test [1] and in test [2] was “inactive” each time.

Take `Cc1cc(C(=O)N2Cc3cnn(C)c3Nc3ccccc32)ccc1CNC(=O)N1CCC[C@H]1C(=S)N1CCCN(C)CC1`: the Potency result in test [1] and in test [2] was “inactive” throughout.

Turning to `COc1cc(C(=O)O)ccc1OC1OC(CO)C(O)C(O)C1O` (stereo not given), the Potency entry in test [1] and in test [2] was “inactive” in each case.

Regarding `O=C1NC(Cc2c[nH]c3ccccc23)C(=O)NC1Cc1cnc[nH]1` (stereo not given), the Potency result in test [1] and in test [2] was “inactive” in each case.

Regarding `CC(=O)C1=CCC2C3CCC4CC(O[C@@H]5O[C@H](CO)[C@@H](O[C@@H]6O[C@@H](C)[C@H](O)[C@@H](O)[C@H]6O)[C@H](O)[C@H]5O[C@@H]5O[C@H](CO)[C@@H](O)[C@H](O)[C@H]5O)CCC4(C)C3CCC12C` (stereo not given in full), the Potency result in test [1] and in test [2] was “inactive” in each case.
